# Test results reported in PubChem BioAssay (Tox21).
# Records with an inconclusive call do not appear. Calls of active or inactive are those of the source. The call rests on the fitted dose curve; in most records, active means well fitted cell-killing curve with a large enough effect in the repeat runs; inconclusive means weak or mixed curves, or effect the other way; inactive means no such curve, though single readings can be large or run the other way.
# Assay: qHTS assay for small molecule activators of the heat shock response signaling pathway - cell viability counter screen (AID 743209); further: nearly all actives have a fitted effect of over 50% in size
# Settings: HSE-bla HeLa viability, CellTiter-Glo luminescence, 5 h; series mostly up to 62.6 µM; activity change, negative = cytotoxicity: at the top concentration
# Description: U.S. Tox21 Program National Center for Advancing Translational Sciences [NCATS] NIH Chemical Genomics Center [NCGC] U.S. Environmental Protection Agency [EPA] National Institutes of Environmental Health Sciences [NIEHS] National Toxicology Program [NTP] U.S. Food and Drug Administration [FDA] Tox21 Assay Overview: Various chemicals, environmental and physiological stress conditions may lead to the activation of heat shock response/ unfolded protein response (HSR/UPR). There are three heat shock transcription factors (HSFs) (HSF-1, -2, and -4) mediating transcriptional regulation of the human HSR. To identify the compounds that activate HSR signaling, HSE-bla HeLa cell line (Invitrogen, Carlsbad, CA, USA) containing a beta-lactamase reporter gene under the control of the heat shock response elements was used to screen Tox21 10K compound library. The cytotoxicity of the Tox21 compound library against the HSE-bla HeLa cell line was tested in parallel by measuring the cell viability using CellTiter-Glo assay (Promega, Madison, WI) in the same wells.
# Tox21 Assay Protocol Summary: The CellSensor HSE-bla HeLa cells (Invitrogen, Carlsbad, CA, USA) were dispensed at 1500 cells/6uL/well into 1536-well black wall/clear bottom plates using a Multidrop combi (Thermo Fisher Scientific, Waltham, MA) dispenser. After the assay plates were incubated at 37 C and 5% CO2 overnight, 23 nL of compounds dissolved in DMSO, positive controls or DMSO only was transferred to the assay plate by a Pintool station (Kalypsys, San Diego, CA). The plates were incubated at 37 C for 5 h. After 1 uL of LiveBLAzerTM B/G FRET substrate was added using a Flying Reagent Dispenser (FRD, Beckman Coulter, Indianapolis, IN, USA), the plates were incubated at room temperature for 2.5 h, and fluorescence intensity was measured by an Envision plate reader (PerkinElmer, Shelton, CT). For cell viability readout that measures cytotoxicity, 3 ul/well of CellTiter-Glo reagent was added into the assay plates using a FRD. After 30 min incubation at room temperature, the luminescence intensity in the plates was measured using a ViewLux (PerkinElmer) plate reader.
# On the % scale 0 is the no-effect control and ±100 the full control effect.
Compound,outcome,"activity change, negative = cytotoxicity"
CC1(C)CC(N)CC(C)(CN)C1 (stereo not given),inactive,–
CCNc1ccccc1,inactive,–
CCc1ccccc1CC,inactive,–
OC1C(O)C(O)C(O)C(O)C1O (stereo not given),inactive,–
C=C(C)C(=O)OCC(C)C,–,6.77% (inactive)
CC(C)OC(=O)COc1ccc(Cl)cc1Cl,inactive,–
CCCCCCO,inactive,–
COc1ccc(OC)cc1,inactive,–
CNC(=O)Oc1ccc2c(c1)[C@]1(C)CCN(C)[C@@H]1N2C,inactive,–
CC(C)=CCl,inactive,–
CN(C)c1ccc(Cc2ccc(N(C)C)cc2)cc1,–,10.9% (inactive)
CC(=O)CCC=C(C)C,inactive,–
O=c1[nH]cnc2[nH]ncc12,inactive,–
CC(C)c1cccc(C(C)C)c1,inactive,–
COc1ccc(C)cc1N,inactive,–
O=C(O)c1ccc(C(=O)O)c(C(=O)O)c1,–,5.59% (inactive)
C=CC(=O)OCCC(=O)O,inactive,–
CC(C)(C)c1cc(Cc2cc(C(C)(C)C)c(O)c(C(C)(C)C)c2)cc(C(C)(C)C)c1O,inactive,–
c1ccc(Oc2ccccc2)cc1,inactive,–
CCCCCCC=O,inactive,–

Compound,outcome,"activity change, negative = cytotoxicity"
CN/C(=C\[N+](=O)[O-])NCCSCc1csc(CN(C)C)n1,inactive,–
CC(C)(C#N)c1cc(Cn2cncn2)cc(C(C)(C)C#N)c1,inactive,–
CC(=O)OC1CC(C)OC(C)O1 (stereo not given),inactive,–
C=CC[N+](C)(C)CC=C,inactive,–
O=C(O)Cn1c(=O)n(Cc2ccc(Br)cc2F)c(=O)c2ccc(Cl)cc21,inactive,–
C=Cc1ccc(C)cc1,inactive,–
COc1cc(OC)c(C(=O)CCCN2CCCC2)c(OC)c1,inactive,–
CCOC(=O)n1ccn(C)c1=S,inactive,–
CC(C)CC(C)O (stereo not given),inactive,–
COc1ccc(CCC(C)=O)cc1,inactive,–
CC(=O)CC(C)(C)O,inactive,–
CCCCCCCCCCO,inactive,–
CCCCCCCC=O,inactive,–
CC(O)CC(C)(C)O (stereo not given),inactive,–
NCCCCCCN,inactive,–
COC(=O)c1cccnc1,inactive,–
CCCCCCCCCCCCCCCC(=O)OC(C)C,inactive,–
O=C(O)c1ccccc1C(=O)O,inactive,–
CC(=O)OCCOC(C)=O,inactive,–
NCCN1CCNCC1,inactive,–
